Of roughly 8,800 targets only a part is listed; those with a hit were picked by preference. About 0.5% of all pairs of compound and target were hits.
Assays:
Assay in all cases: log2 fold change, soluble protein after heating vs DMSO (PISA); higher = thermal stabilisation; K562 lysate, 10 uM; active = over 0.2 and 3.5 SD of the protein, either way, in both replicates (recomputed)
lapatinib = compound: CS(=O)(=O)CCNCc1ccc(-c2ccc3ncnc(Nc4ccc(OCc5cccc(F)c5)c(Cl)c4)c3c2)o1 [lapatinib]
In short: (§1)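 Thermal stability, expressed as log-two fold change relative to solvent controls, is given from duplicates. Crude K562 extract in PBS pH 7.4 with 1 mM MgCl2, at 1 mg/mL protein, was treated with 10 μM compound for 30 min and heated in aliquots for 3 min across 48°C-58°C. After pooling, adjustment to 0.5% NP-40 at 4°C and centrifugation at 21,000xg for 90 min, supernatant protein was measured by TMTpro 16plex LC-MS/MS with channel sums equalised.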

pictilisib = compound: CS(=O)(=O)N1CCN(Cc2cc3nc(-c4cccc5[nH]ncc45)nc(N4CCOCC4)c3s2)CC1 [pictilisib]
In short: as §1

crizotinib = compound: C[C@@H](Oc1cc(-c2cnn(C3CCNCC3)c2)cnc1N)c1c(Cl)ccc(F)c1Cl [crizotinib]
In short: as §1

[1] = compound: C[C@H](C1=CC=C(C=C1)C(=O)NC2=C3C=CNC3=NC=C2)N
In short: as §1

duvelisib = compound: C[C@H](Nc1ncnc2nc[nH]c12)c1cc2cccc(Cl)c2c(=O)n1-c1ccccc1 [duvelisib]
In short: as §1

gandotinib = compound: Cc1cc(Nc2cc(CN3CCOCC3)c3nc(C)c(Cc4ccc(Cl)cc4F)n3n2)n[nH]1 [gandotinib]
In short: as §1

tozasertib = compound: Cc1cc(Nc2cc(N3CCN(C)CC3)nc(Sc3ccc(NC(=O)C4CC4)cc3)n2)n[nH]1 [tozasertib]
In short: as §1

doramapimod = compound: Cc1ccc(-n2nc(C(C)(C)C)cc2NC(=O)Nc2ccc(OCCN3CCOCC3)c3ccccc23)cc1 [doramapimod]
In short: as §1

bafetinib = compound: Cc1ccc(NC(=O)c2ccc(CN3CC[C@H](N(C)C)C3)c(C(F)(F)F)c2)cc1Nc1nccc(-c2cncnc2)n1 [bafetinib]
In short: as §1

[2] = compound: Cc1cccc(CC(=O)N2CCc3c2ccc(-c2cn(C)c4ncnc(N)c24)c3F)n1
In short: as §1

nilotinib = compound: Cc1cn(-c2cc(NC(=O)c3ccc(C)c(Nc4nccc(-c5cccnc5)n4)c3)cc(C(F)(F)F)c2)cn1 [nilotinib]
In short: as §1

[3] = compound: Cc1nc(Nc2n[nH]c3c2CN(C(=O)N[C@H](CN(C)C)c2ccccc2)C3(C)C)c2sccc2n1
In short: as §1

dasatinib = compound: Cc1nc(Nc2ncc(C(=O)Nc3c(C)cccc3Cl)s2)cc(N2CCN(CCO)CC2)n1 [dasatinib]
In short: as §1

[4] = compound: Cc1ncc(-c2ccnc(Nc3ccc(S(C)(=O)=O)cc3)n2)n1C(C)C
In short: as §1

[5] = compound: Cn1cc(-c2ccc3c(c2)CCN3C(=O)Cc2cccc(C(F)(F)F)c2)c2c(N)ncnc21
In short: as §1

quisinostat = compound: Cn1cc(CNCC2CCN(c3ncc(C(=O)NO)cn3)CC2)c2ccccc21 [quisinostat]
In short: as §1

tipifarnib = compound: Cn1cncc1[C@@](N)(c1ccc(Cl)cc1)c1ccc2c(c1)c(-c1cccc(Cl)c1)cc(=O)n2C [tipifarnib]
In short: as §1

[6] = compound: NC(=O)Nc1cc(-c2cccc(F)c2)sc1C(=O)N[C@H]1CCCNC1
In short: as §1

[7] = compound: NC(=O)c1cnc(N[C@@H]2CCCC[C@@H]2N)nc1Nc1cccc(-n2nccn2)c1
In short: as §1

[8] = compound: NC1(c2ccc(-c3nc4ccn5c(=O)[nH]nc5c4cc3-c3ccccc3)cc2)CCC1
In short: as §1

Measured: log2 fold change

PAXBP1 (UniProt Q9Y5B6)
Sequence of UniProt Q9Y5B6 (Q9Y5B6 whole entry, looked up): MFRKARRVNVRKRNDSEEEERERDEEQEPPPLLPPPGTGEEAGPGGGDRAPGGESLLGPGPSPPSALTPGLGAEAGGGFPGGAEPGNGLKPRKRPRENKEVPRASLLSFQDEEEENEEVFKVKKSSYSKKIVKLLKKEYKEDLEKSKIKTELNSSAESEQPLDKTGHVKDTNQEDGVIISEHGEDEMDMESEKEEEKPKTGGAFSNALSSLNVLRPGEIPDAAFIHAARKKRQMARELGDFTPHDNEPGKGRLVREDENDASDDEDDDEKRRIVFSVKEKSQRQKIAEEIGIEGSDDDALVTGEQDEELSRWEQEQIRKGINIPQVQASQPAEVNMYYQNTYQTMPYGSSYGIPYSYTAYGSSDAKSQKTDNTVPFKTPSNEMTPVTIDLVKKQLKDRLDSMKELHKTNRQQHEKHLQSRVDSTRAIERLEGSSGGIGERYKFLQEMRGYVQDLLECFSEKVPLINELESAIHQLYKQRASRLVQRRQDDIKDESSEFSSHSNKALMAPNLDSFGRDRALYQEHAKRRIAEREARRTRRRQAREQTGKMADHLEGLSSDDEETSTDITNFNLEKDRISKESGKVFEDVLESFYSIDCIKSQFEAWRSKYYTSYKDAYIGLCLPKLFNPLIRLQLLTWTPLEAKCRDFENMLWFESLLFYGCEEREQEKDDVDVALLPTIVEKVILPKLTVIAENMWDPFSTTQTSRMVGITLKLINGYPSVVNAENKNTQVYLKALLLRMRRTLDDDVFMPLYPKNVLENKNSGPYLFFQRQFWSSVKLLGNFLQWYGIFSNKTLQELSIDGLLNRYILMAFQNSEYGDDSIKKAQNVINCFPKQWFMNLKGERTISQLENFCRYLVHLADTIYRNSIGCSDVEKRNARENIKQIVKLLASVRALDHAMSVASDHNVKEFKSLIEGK
inactive: lapatinib 0.002 | pictilisib -0.077 | crizotinib -0.027 | [1] -0.037 | duvelisib -0.008 | gandotinib -0.029 | tozasertib 0.012 | doramapimod 0.038 | bafetinib -0.024 | [2] 0.002 | nilotinib -0.014 | [3] 0.012 | dasatinib -0.046 | [4] 0.011 | [5] 0.024 | quisinostat -0.041 | tipifarnib -0.008 | [6] 0.031 | [7] 0.023 | [8] -0.006

NAT1 (UniProt P18440)
inactive: lapatinib 0.026 | pictilisib 0.111 | crizotinib -0.227 | [1] -0.089 | duvelisib 0.006 | gandotinib 0.004 | tozasertib -0.048 | doramapimod 0.058 | bafetinib 0.006 | [2] 0.083 | nilotinib -0.005 | [3] -0.017 | dasatinib -0.058 | [4] -0.04 | [5] 0.097 | quisinostat -0.1 | tipifarnib -0.006 | [6] 0.017 | [7] -0.018 | [8] -0.037

NUP98 (UniProt P52948)
inactive: lapatinib 0.007 | pictilisib -0.041 | crizotinib 0.017 | [1] -0.014 | duvelisib -0.04 | gandotinib 0.01 | tozasertib -0.033 | doramapimod -0.024 | bafetinib -0.024 | [2] 0.043 | nilotinib -0.041 | [3] -0.017 | dasatinib -0.053 | [4] -0.008 | [5] 0.031 | quisinostat -0.049 | tipifarnib -0.12 | [6] 0.055 | [7] -0.002 | [8] 0.003

NARS2 (UniProt Q96I59)
inactive: lapatinib 0.039 | pictilisib -0.132 | crizotinib -0.034 | [1] 0.039 | duvelisib -0.002 | gandotinib -0.058 | tozasertib 0.013 | doramapimod -0.01 | bafetinib -0.053 | [2] 0.024 | nilotinib 0.019 | [3] -0.027 | dasatinib -0.046 | [4] -0.014 | [5] 0.026 | quisinostat -0.023 | tipifarnib 0.007 | [6] 0.051 | [7] 0.037 | [8] -0.037

PANK1 (UniProt Q8TE04)
Sequence of UniProt Q8TE04 (Q8TE04 whole entry, looked up): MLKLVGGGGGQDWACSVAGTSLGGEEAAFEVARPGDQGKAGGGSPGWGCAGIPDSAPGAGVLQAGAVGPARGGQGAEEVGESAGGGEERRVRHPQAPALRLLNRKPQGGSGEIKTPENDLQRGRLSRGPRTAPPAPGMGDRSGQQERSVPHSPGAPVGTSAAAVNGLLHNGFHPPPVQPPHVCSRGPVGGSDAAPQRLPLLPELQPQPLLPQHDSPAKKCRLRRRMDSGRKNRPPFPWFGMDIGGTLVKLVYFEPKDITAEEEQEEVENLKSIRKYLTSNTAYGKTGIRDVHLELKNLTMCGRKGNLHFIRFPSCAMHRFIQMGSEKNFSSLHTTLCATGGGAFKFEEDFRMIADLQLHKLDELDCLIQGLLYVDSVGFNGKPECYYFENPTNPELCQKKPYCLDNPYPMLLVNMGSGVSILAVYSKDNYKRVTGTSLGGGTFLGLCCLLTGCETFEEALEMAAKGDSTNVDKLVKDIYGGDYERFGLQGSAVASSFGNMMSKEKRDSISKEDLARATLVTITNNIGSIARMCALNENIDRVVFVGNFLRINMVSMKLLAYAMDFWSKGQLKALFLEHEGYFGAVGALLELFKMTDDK
inactive: lapatinib -0.008 | pictilisib 0.151 | crizotinib -0.018 | [1] 0.106 | duvelisib 0.099 | tozasertib 0.069 | doramapimod 0.041 | bafetinib -0.062 | [2] -0.253 | nilotinib -0.005 | [3] 0.014 | dasatinib -0.028 | [4] -0.05 | [5] 0.053 | quisinostat -0.039 | tipifarnib 0.079 | [6] 0.062 | [7] -0.007 | [8] 0.062
active: gandotinib -0.31

NUMB (UniProt P49757)
inactive: lapatinib 0.033 | pictilisib 0.023 | crizotinib 0.02 | [1] -0.057 | duvelisib 0.029 | gandotinib 0.097 | tozasertib 0.047 | doramapimod 0.125 | bafetinib -0.069 | [2] 0.038 | nilotinib -0.03 | [3] -0.024 | dasatinib -0.072 | [4] -0.008 | [5] 0.001 | quisinostat -0.02 | tipifarnib 0.001 | [6] -0.029 | [7] -0.026 | [8] 0.003

NUP93 (UniProt Q8N1F7)
inactive: lapatinib -0.011 | pictilisib -0.029 | crizotinib -0.03 | [1] -0.027 | duvelisib -0.03 | gandotinib -0.158 | tozasertib 0.015 | doramapimod 0.022 | bafetinib -0.054 | [2] 0.07 | nilotinib -0.02 | [3] 0.001 | dasatinib -0.098 | [4] -0.006 | [5] 0.031 | quisinostat 0.037 | tipifarnib -0.04 | [6] 0.021 | [7] 0.018 | [8] -0.005

NUDT5 (UniProt Q9UKK9)
inactive: lapatinib 0.003 | pictilisib -0.036 | crizotinib 0.007 | duvelisib 0.051 | gandotinib 0.211 | tozasertib -0.018 | doramapimod -0.015 | bafetinib -0.016 | [2] 0.212 | nilotinib 0.021 | [3] 0 | dasatinib 0.045 | [4] 0.008 | [5] -0.024 | quisinostat -0.016 | tipifarnib -0.013 | [6] -0.018 | [7] -0.013 | [8] -0.014
active: [1] -0.299

PAK4 (UniProt O96013)
Sequence of UniProt O96013 (O96013 whole entry, looked up): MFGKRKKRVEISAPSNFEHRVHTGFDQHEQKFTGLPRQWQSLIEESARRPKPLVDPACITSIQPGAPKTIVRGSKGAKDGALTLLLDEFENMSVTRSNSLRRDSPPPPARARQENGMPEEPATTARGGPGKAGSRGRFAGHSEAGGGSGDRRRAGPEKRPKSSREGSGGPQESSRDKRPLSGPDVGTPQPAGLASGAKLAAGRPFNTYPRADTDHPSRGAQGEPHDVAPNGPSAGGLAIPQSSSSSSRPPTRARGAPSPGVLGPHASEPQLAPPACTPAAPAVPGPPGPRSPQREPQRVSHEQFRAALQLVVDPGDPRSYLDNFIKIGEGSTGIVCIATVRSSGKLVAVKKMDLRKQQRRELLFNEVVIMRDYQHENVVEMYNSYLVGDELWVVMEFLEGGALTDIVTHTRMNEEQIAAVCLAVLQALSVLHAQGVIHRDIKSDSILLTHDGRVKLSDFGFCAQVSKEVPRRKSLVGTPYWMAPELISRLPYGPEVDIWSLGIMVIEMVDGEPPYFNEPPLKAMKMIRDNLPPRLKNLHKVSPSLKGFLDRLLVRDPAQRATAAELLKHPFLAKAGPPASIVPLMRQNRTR
inactive: lapatinib -0.147 | pictilisib 0.139 | crizotinib 0.037 | [1] 0.163 | duvelisib 0.05 | tozasertib 0.18 | doramapimod -0.236 | bafetinib -0.011 | [2] -0.12 | nilotinib -0.015 | dasatinib 0.141 | [4] 0.264 | [5] -0.081 | quisinostat -0.269 | tipifarnib -0.016 | [7] 0.473 | [8] 0.257
active: gandotinib 0.709 | [3] 0.71 | [6] 0.9

NPM3 (UniProt O75607)
inactive: lapatinib 0.087 | pictilisib 0.053 | crizotinib -0.02 | [1] -0.201 | duvelisib 0.014 | gandotinib 0.068 | tozasertib -0.036 | doramapimod 0.027 | bafetinib 0.04 | [2] 0.164 | nilotinib -0.039 | [3] -0.012 | dasatinib 0.065 | [4] 0.049 | [5] 0.024 | quisinostat -0.024 | tipifarnib -0.027 | [6] 0.019 | [7] 0.03 | [8] -0.029

OSBPL3 isoform 2 (UniProt Q9H4L5)
Sequence of UniProt Q9H4L5 (Q9H4L5 whole entry, looked up): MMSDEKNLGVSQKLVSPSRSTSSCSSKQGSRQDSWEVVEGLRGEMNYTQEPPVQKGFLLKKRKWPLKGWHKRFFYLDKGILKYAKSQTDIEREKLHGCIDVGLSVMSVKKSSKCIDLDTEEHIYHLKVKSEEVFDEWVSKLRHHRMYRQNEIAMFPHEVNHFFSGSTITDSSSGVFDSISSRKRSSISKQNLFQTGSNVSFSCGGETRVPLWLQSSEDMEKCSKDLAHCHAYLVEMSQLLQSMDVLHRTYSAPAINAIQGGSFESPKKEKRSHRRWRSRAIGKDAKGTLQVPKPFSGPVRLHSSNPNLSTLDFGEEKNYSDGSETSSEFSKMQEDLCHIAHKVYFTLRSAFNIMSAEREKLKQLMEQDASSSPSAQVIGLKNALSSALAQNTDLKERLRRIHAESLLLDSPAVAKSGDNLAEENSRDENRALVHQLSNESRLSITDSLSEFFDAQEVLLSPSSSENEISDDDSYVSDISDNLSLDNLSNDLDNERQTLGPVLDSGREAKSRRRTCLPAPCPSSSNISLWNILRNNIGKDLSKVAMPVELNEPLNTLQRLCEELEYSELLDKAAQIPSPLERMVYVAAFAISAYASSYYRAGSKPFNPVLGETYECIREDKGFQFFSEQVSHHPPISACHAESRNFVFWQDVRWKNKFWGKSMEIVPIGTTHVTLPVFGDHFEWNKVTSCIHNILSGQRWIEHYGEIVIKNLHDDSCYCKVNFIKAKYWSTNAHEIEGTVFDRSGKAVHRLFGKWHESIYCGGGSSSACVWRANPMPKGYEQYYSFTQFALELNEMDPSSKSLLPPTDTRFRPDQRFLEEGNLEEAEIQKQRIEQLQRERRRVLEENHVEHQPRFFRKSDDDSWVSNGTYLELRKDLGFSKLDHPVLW
inactive: lapatinib 0.073 | pictilisib -0.039 | crizotinib 0.014 | [1] -0.045 | duvelisib 0.03 | gandotinib -0.052 | tozasertib -0.005 | doramapimod 0.107 | bafetinib 0.269 | [2] 0.035 | nilotinib 0.085 | [3] -0.048 | dasatinib -0.191 | [4] -0.026 | [5] 0.024 | quisinostat -0.051 | tipifarnib -0.02 | [6] 0.003 | [7] 0.017 | [8] -0.151

MRPS18A isoform 2 (UniProt Q9NVS2)
inactive: lapatinib 0.005 | pictilisib -0.046 | crizotinib -0.02 | [1] 0.262 | duvelisib -0.133 | gandotinib -0.164 | tozasertib 0.043 | doramapimod -0.005 | bafetinib 0 | [2] -0.226 | nilotinib 0.031 | [3] -0.022 | dasatinib -0.054 | [4] -0.033 | [5] 0.006 | quisinostat -0.012 | tipifarnib -0.026 | [6] 0.036 | [7] 0.014 | [8] -0.065

NUDT4 isoform 2 (UniProt Q9NZJ9)
Sequence of UniProt Q9NZJ9 (Q9NZJ9 whole entry, looked up): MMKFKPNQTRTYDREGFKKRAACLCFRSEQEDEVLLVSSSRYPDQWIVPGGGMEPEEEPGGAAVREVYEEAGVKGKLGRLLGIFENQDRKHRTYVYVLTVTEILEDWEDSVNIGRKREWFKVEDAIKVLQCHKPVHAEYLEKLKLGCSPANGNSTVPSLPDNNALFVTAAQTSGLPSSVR
inactive: lapatinib -0.002 | pictilisib 0.006 | crizotinib -0.018 | [1] -0.055 | duvelisib -0.013 | gandotinib 0.061 | tozasertib 0.065 | doramapimod -0.009 | bafetinib -0.006 | [2] 0.011 | nilotinib -0.004 | [3] 0.012 | dasatinib 0.13 | [4] -0.002 | [5] 0.038 | quisinostat -0.012 | tipifarnib -0.044 | [6] 0.016 | [7] -0.042 | [8] 0.043

PARP14 (UniProt Q460N5)
Sequence of UniProt Q460N5 (Q460N5 whole entry, looked up): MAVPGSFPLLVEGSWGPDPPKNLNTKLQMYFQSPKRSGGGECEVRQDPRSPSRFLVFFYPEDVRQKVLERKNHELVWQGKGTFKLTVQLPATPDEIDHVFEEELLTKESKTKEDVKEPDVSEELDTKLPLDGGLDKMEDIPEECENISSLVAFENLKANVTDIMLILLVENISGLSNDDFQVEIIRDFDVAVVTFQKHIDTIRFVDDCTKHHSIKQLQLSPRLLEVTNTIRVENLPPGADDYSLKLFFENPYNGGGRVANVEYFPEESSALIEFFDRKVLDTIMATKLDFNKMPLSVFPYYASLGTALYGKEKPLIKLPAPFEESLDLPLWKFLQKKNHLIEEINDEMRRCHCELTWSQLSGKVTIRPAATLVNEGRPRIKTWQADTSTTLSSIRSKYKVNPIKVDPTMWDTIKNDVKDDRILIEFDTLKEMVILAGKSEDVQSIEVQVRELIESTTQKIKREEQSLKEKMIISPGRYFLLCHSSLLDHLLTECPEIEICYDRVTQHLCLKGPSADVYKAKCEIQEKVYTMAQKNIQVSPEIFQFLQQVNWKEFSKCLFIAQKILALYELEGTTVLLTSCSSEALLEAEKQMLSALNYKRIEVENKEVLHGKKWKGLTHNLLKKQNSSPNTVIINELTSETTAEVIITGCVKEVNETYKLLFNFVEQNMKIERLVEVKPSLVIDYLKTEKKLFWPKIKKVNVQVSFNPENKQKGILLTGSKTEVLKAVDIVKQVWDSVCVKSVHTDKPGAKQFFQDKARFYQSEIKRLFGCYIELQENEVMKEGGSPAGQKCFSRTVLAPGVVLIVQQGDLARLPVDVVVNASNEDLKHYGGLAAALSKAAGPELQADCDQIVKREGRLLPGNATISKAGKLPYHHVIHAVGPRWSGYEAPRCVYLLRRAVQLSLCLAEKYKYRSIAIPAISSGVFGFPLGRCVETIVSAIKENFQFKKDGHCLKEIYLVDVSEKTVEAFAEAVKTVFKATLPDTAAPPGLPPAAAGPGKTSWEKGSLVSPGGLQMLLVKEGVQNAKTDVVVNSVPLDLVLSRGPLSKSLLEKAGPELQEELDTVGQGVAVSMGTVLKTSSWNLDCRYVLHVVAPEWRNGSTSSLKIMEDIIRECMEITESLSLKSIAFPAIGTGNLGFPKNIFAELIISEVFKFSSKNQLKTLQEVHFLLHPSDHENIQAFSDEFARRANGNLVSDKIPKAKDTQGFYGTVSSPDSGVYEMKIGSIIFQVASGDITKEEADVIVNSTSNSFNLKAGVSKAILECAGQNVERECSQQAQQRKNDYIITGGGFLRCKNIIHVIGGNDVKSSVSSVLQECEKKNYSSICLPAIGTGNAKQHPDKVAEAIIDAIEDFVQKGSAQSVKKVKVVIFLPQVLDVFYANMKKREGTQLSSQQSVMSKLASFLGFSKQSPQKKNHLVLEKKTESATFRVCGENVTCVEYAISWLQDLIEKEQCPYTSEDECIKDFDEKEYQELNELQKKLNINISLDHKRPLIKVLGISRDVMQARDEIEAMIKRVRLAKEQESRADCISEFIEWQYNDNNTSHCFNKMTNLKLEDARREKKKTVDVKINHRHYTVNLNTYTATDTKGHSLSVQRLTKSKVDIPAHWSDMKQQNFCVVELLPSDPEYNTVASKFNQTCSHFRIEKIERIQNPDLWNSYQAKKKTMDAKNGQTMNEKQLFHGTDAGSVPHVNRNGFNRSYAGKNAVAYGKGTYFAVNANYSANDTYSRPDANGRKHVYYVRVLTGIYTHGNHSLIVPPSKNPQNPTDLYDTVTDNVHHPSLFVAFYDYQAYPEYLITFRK
inactive: lapatinib -0.018 | pictilisib -0.057 | crizotinib -0.154 | [1] 0.148 | duvelisib -0.13 | gandotinib -0.123 | tozasertib -0.013 | doramapimod -0.013 | bafetinib -0.081 | [2] 0 | nilotinib 0.004 | [3] -0.022 | dasatinib -0.024 | [4] 0.068 | [5] 0.256 | quisinostat -0.025 | tipifarnib -0.068 | [6] 0.128 | [7] 0.051 | [8] -0.09

NPLOC4 isoform 2 (UniProt Q8TAT6)
inactive: lapatinib 0.022 | pictilisib 0.003 | crizotinib -0.023 | [1] -0.087 | duvelisib 0.01 | gandotinib 0.046 | tozasertib -0.003 | doramapimod 0.056 | bafetinib -0.019 | [2] 0.007 | nilotinib -0.005 | [3] 0.007 | dasatinib 0.019 | [4] 0.007 | [5] 0.004 | quisinostat -0.037 | tipifarnib 0 | [6] -0.006 | [7] 0.018 | [8] -0.023

NONO (UniProt Q15233)
inactive: lapatinib -0.004 | pictilisib 0.001 | crizotinib 0.011 | [1] 0.071 | duvelisib -0.01 | gandotinib -0.06 | tozasertib 0.028 | doramapimod -0.014 | bafetinib -0.033 | [2] -0.04 | nilotinib -0.007 | [3] -0.011 | dasatinib -0.047 | [4] 0.007 | [5] 0.012 | quisinostat -0.004 | tipifarnib -0.007 | [6] 0.022 | [7] 0.008 | [8] -0.013

Reference: the supplement of paper PMC10849652
